Laboratory results from PubChem BioAssay AID623972 (The Scripps Research Institute Molecular Screening Center, 2012).
Several values for one entry are separate records, joined by “and”; a condition that tells them apart may be missing. Equal entries are not always repeated. A number with no mark means an inactive call. Activity calls are given as the source filed them. The rule behind the calls is not given here.

Experiment: DNA binding via ethidium displacement, late-stage follow-up, artefact control for HCV NS3 helicase inhibitor project, biochemical, fluorescence, ethidium bromide (AID 623972)
In the case of `Cc1ccc2nc(-c3ccc4nc(-c5ccc6nc(-c7ccc(N)cc7)sc6c5)sc4c3)sc2c1S(=O)(=O)O`, the IC50 is reported as 55 µM (active).
In the case of `Cc1ccc2nc(-c3ccc4nc(-c5ccc6nc(-c7ccc(N)cc7)sc6c5)sc4c3)sc2c1S(=O)(=O)O` (tested in a mixture with another compound), the IC50 is reported as 73 µM (active).
With `CCN(CC)c1ccc(-c2nc3ccc(-c4nc5ccc(C)c(S(=O)(=O)O)c5s4)cc3s2)cc1` the IC50 was over 100 µM.
`COc1cccc2c(=O)c3cc(Cl)cc(C(=O)Nc4cc(Cl)ccn4)c3[nH]c12` gave an IC50 of over 100 µM.
For `CN1CCN(Cc2cc(CN3CCN(C)CC3)c(O)c(=O)c(CN3CCN(C)CC3)c2)CC1`, the IC50 was 31 µM (active).
Work on `Cc1cc2sc(-c3ccc4nc(-c5ccc(N)cc5)sc4c3)nc2cc1S(=O)(=O)O` yielded an IC50 of over 100 µM.
`CCN(CC)c1ccc(-c2nc3ccc(C)c(S(=O)(=O)O)c3s2)cc1` gave an IC50 of over 100 µM.
In the case of `Cc1ccc2nc(-c3ccc4nc(-c5ccc6nc(-c7ccc8nc(-c9ccc(N)cc9)sc8c7)sc6c5)sc4c3)sc2c1S(=O)(=O)O`, the IC50 is reported as 15 µM (active) and 76 µM (active).
Compound `CCOc1ccc2c(NNC(=O)c3cnccn3)c3c(nc2c1)CCCC3` has an IC50 of over 100 µM.
`Cc1ccc2nc(-c3ccc(N)cc3)sc2c1S(=O)(=O)O` showed an IC50 of over 100 µM.
Compound `Cc1cc2sc(-c3ccc(N)cc3)nc2cc1S(=O)(=O)O` has an IC50 of over 100 µM.
In the case of `Cc1cc(C(O)(c2ccc(Nc3ccccc3)cc2)c2ccc(Nc3ccc(S(=O)(=O)O)cc3)cc2)ccc1N` (stereo not drawn), the IC50 is reported as 4 µM (active).
Work on `Cc1ccc2nc(-c3ccc4nc(-c5ccc(N)cc5)sc4c3)sc2c1S(=O)(=O)O` yielded an IC50 of over 100 µM.
